# Screens: PubChem BioAssay, National Center for Advancing Translational Sciences (NCATS)
# ELG1 genotoxic: inducers of genotoxicity in HEK293T ELG1-luciferase cells; hit rate 1.3% among 330,000; HEK293T ELG1-luciferase reporter, luminescence, 16 h; AID 504466; Potency, µM (series often up to 46 µM), for the others: at the highest dose activity change, positive = activation, most hits filed as activators; also: % of control where 0% means no effect; nearly all actives have a fitted effect of over 60% in size
#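 After overnight (16 hr) compound treatment at 37 °C, ELG1-luciferase HEK293T cells were lysed with ONE-Glo; luminescence quantified 30 min later at room temperature.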
# SMN2 splice enh: SMN2 splice variant enhancement; HEK293 SMN2-luciferase splicing reporter, luminescence, 30-36 h; Potency, µM (top dose mostly 46.1 µM), inactives show at the top dose activity change, positive = activation, usual class: activators; hit rate 2.8% among 210,000; also: % of control where 0% means no effect; nearly all actives have a fitted effect of over 55% in size
#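 HEK293 cells carry an SMN2 minigene-luciferase reporter in which exon 7 inclusion puts luciferase in frame. Cells were seeded at 2000 cells/well, attached for 10-12 hours, then exposed to compounds for 30-36 hours at 37C before ONE-Glo luminescence.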
# FLuc counter: inhibits or activates purified firefly luciferase, miR-21 counter-screen; Potency, µM (highest dose often 57.5 µM), for inactives: at the top dose activity change, negative = inhibition, hits mostly inhibitors; hit rate 6.9% among 360,000; purified FLuc, Km substrates, luminescence inhibition;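 also: plate controls were vehicle for no effect and reference inhibitor for full effect; nearly all actives have a fitted effect of over 55% in size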
# Target sequence (P08659 whole entry, looked up): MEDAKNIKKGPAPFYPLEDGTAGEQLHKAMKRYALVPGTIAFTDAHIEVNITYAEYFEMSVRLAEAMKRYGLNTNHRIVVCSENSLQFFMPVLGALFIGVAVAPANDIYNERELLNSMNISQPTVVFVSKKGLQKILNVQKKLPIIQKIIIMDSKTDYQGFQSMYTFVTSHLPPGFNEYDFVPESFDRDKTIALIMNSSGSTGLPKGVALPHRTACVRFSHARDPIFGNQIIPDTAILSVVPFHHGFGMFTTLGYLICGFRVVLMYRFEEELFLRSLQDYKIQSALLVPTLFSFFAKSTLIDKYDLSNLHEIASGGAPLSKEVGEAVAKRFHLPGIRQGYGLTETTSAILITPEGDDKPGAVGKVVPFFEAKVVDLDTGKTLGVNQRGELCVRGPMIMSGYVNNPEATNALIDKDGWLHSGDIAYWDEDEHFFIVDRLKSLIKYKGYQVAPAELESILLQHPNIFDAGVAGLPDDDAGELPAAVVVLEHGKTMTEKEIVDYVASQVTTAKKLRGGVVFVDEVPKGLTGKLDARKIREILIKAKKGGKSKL
#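 Purified P. pyralis luciferase, 10 nM final, with Km-level 10 uM D-luciferin and 10 uM ATP in 50 mM Tris acetate pH 7.5, 10 mM Mg acetate, 0.01% Tween-20, 0.05% BSA; 6-point qHTS titration about 60 µM downward; luminescence read.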
# NPC1 promoter act: NPC1 promoter activation. Huh7 NPC1 promoter luciferase reporter, 24 h. hit rate 2.4% among 320,000. Potency, µM (top dose mostly 9.22 µM), inactives show top-dose activation, hits mostly activators. AID 485313; also: % of control where 0% means no effect; nearly all actives have a fitted effect of over 60% in size
#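 In 1536-well qHTS, Huh7 cells harboring an NPC1 promoter–luciferase construct received compound for 24 h; activation was quantified by luminescence following luciferase reagent addition.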
# Luc counter: Kinase-Glo luciferase inhibition (counter-screen); Q27757; Kinase-Glo luciferase, ATP luminescence, 8 min; Potency, µM (titrated, usually from 38.3 µM), inactives show at the highest dose activity change, negative = inhibition, actives largely listed as inhibitors; hit rate 0.28% among 200,000; AID 1379; also: % is scaled to controls: 0 for no effect and ±100 for the full control effect; nearly all actives have a fitted effect of over 60% in size
#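 Luminescence was the read-out, taken after 8-minute incubation at ambient temperature. Luciferase turned over luciferin with 10 uM ATP in imidazole pH 7.2 buffer containing KCl, MgCl2, Tween 20 and BSA.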
# Rab9 promoter act: Rab9 promoter activation. Huh7 Rab9 promoter-luciferase reporter, luminescence, 24 h. Potency, µM (titrated, usually from 9.22 µM), for the others: at the highest dose activation, negative = inhibition, most hits filed as activators. hit rate 2.8% among 320,000; also: % of control where 0% means no effect; nearly all actives have a fitted effect of over 60% in size
#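 Luciferase signal after 10 min detection reagent at ambient indicates Rab9 promoter upregulation; stably transfected Huh7 cells were treated 24 h with compound in DMSO at 37 °C, 5% CO2.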
# * marks the source's active call; other numbers are inactive results; ? = inconclusive; / = no result given; [ ] = dose if it differs, or a comment. Only some compounds are listed: those with a hit (about 7.4% of all), similar ones and a draw of the others. Calls follow the shape of the dose curve; as a rule, active = well fitted curve in the direction sought with a large enough effect; inconclusive = small, poorly fitted or top-dose-only effect, or another doubt; inactive = no such curve, though single readings can be large; an effect the other way counts as inactive or inconclusive. Potency is read from the fitted curve at half-maximal effect.
SMILES,ELG1 genotoxic,SMN2 splice enh,FLuc counter,NPC1 promoter act,Luc counter,Rab9 promoter act
Cn1cccc1/C=N/NC(=O)c1sc2ccccc2c1Cl,14.3%,0.0%,2.69µM*,?,-4.4%,?
CCN1CCN(c2cc(C)c3cc(NC(=O)c4ccc(OC)c(OC)c4)ccc3n2)CC1,1.2%,12.7%,-14.9%,5.4%,0.3%,-1.5%
O=C(CCn1cccn1)Nc1ccc(Br)cc1F,/,/,-9.7%,/,/,/
O=C(Nc1ccc(N2CCN(C(=O)c3ccco3)CC2)cc1)c1ccccc1Br,-17.3%,/,0.6%,7.0%,/,1.2%
O=C(NCCc1ccccc1)c1cc(-c2ccc(Br)cc2)on1,/,-7.2%,-6.8%,/,/,/
CSc1nnc(NC(=O)c2ccc(S(=O)(=O)N(C)C)cc2)s1,?,12.6µM*,10.7µM*,1.58µM*,-3.3%,0.562µM*
Fc1cccc2sc(N3CCCCC3)nc12,13µM*,?,19µM*,?,-4.3%,?
CCc1c(C)nc2nncn2c1NCc1ccccc1,/,-35.4%,-2.7%,/,/,/
CCOc1ccc(CNC(=O)C2CCN(S(=O)(=O)c3ccc4c(ccn4C)c3)CC2)cc1,/,/,-11.9%,/,/,/
Cc1ccc(CNC(=O)c2c(-c3ccccc3F)noc2C)o1,/,/,-4.0%,/,/,/
O=C(NNC(=O)c1cc(Cl)ccc1O)c1cccs1,9.3%,/,21.3µM*,25.9%,/,24.6%
Cc1c(N=C=O)cccc1N=C=O,/,0.5%,/,/,/,/
CN1CCN(c2ccc(NC(=O)c3ccccc3Br)cc2)CC1,14.6µM*,?,?,?,-3.5%,?
Cc1c(C(=O)NC2CCCC2)oc2ccccc12,6.6%,/,?,9.5%,/,16.2%
Cc1cccn2c(=O)c(/C=C(\C#N)c3nc4ccccc4n3C)c(Oc3ccc(Br)cc3)nc12,/,5.9%,-6.3%,/,/,/
Cc1ccc2nc(SCC(=O)Nc3ccc(C(N)=O)cc3)[nH]c2c1,7.0%,/,-5.8%,-1.1%,-3.3%,-16.8%
CCCCCOC(=O)c1ccc(OC(=O)c2cncc(Br)c2)cc1,9.0%,56.2%,-12.6%,21.2%,5.1%,22.3%
CCCc1noc(-c2ccc(NCc3ccc(C)cc3)c([N+](=O)[O-])c2)n1,/,/,-2.9%,/,/,/
Cc1ccc(Cn2c(CNC(=O)c3ccc(Cl)c([N+](=O)[O-])c3)nc3cccnc32)cc1,/,/,-9.6%,/,/,/
Cc1cc(C)c(NC(=O)c2ncoc2-c2ccco2)c(C)c1,/,/,-1.7%,/,/,/
Cc1nn(-c2ccccc2)c(OC(=O)c2ccccc2Br)c1S(=O)(=O)c1ccccc1,/,18.1%,?,/,/,/
COc1ccc(/C=C/C(=O)Nc2cc(C)nn2-c2nc3ccccc3[nH]2)cc1,7.4%,11.2µM*,1.69µM*,3.98µM*,-4.2%,?
Nc1cc(-c2nc3ncccc3o2)ccc1Cl,?,10µM*,19µM*,?,-15.8%,3.98µM*
C/C(=N\OC(=O)c1ccc(F)cc1)c1nccs1,-0.6%,-6.3%,0.675µM*,-3.8%,-26.3%,3.1%
COc1cccc(NC(=O)c2ccco2)c1,14.6µM*,10µM*,?,?,-13.1%,?
Cc1cccc2c(N=Nc3ccccc3)c(O)[nH]c12,5.17µM*,/,1.51µM*,1.41µM*,/,2µM*
O=c1c(N2CCc3ccccc3C2)csc2ccc(F)cc12,/,/,6.01µM*,/,/,/
CCc1ccccc1Nc1nn2c(=O)c3ccc(C(=O)NCCCOC(C)C)cc3nc2s1,/,/,3.1%,0.2%,/,-6.4%
CCc1ccc(/C=C2/SC(=S)N(CCC(=O)Nc3cccnc3)C2=O)cc1,17.2%,/,0.849µM*,-0.6%,/,-9.1%
